# In the library only some 21% were active in any assay of this set; here they are far more common.
# SARS PLpro yeast – blocks SARS-CoV papain-like protease in a yeast assay. S. cerevisiae expressing SARS-CoV PLpro, growth rescue. Potency, µM (series often up to 32.9 µM), for inactives: at the top dose activity, positive = growth rescue, usual class: activators. 330,000 tested, 0.19% active; also: potency is read from the fitted curve at half-maximal effect; 0% is about no effect; nearly all actives have a fitted effect of over 55% in size
# Pf growth 48h – P. falciparum growth inhibition at 48 hours (one generation); P. falciparum luciferase growth in erythrocytes, 48 h; AID 504832; Potency, µM (doses to about 28.7 µM), for the others: at the top dose activity change, negative = inhibition, actives largely listed as inhibitors; 310,000 tested, 5.9% active; active = well fitted inhibition curve with a large enough effect; inconclusive = small, poorly fitted or top-dose-only effect, or another doubt; inactive = no such curve, though single readings can be large or run the other way; also: potency is read from the fitted curve at half-maximal effect; % is scaled to controls: 0 for no effect and ±100 for the full control effect
#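 Luciferase-expressing parasites in RBCs, 2% Hct / 0.1% parasitemia final; RPMI 1640 + 0.5% Albumax; 37 C, 5% CO2, one generation; luminescence read-out, lower signal = inhibition.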
# Cycloheximide cs – affects cycloheximide protein synthesis inhibition readout, counter-screen; cell reporter, cycloheximide protein synthesis inhibition counterscreen; max response, %; 300,000 tested, 12% active; AID 2314; in the data active = max response mostly above about 13%, no sharp cut-off; inactive = mostly below about 14%; also: read at 38.3 µM for the half of the compounds with a filed dose; 0% is about no effect
# NS1 function inh – blocks influenza NS1 protein function. Potency, µM (doses to about 46.1 µM), for the others: top-dose activity, positive = more growth. 270,000 tested, 0.4% active. AID 2326; also: potency is read from the fitted curve at half-maximal effect; actives are rising curves; nearly all actives have a fitted effect of over 50% in size
#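 Compounds were scored for reversing the slow growth caused by influenza A NS1 in S. cerevisiae, measured by optical density at 600 nm. Assay medium contained 2% galactose at pH 6.0; NS1-free yeast of the same strain were the positive control.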
# Shiga inhibitor – inhibitors of Shiga toxin in Vero cells; Vero cells, Shiga toxin protein synthesis inhibition reporter; inhibition, % at 38.7 µM; 290,000 tested, 9.2% active; AID 2315; in the data active = inhibition mostly above about 28%, no sharp cut-off; inactive = mostly below about 43%; also: 0% is about no effect
# Pf growth 96h – inhibits malaria parasite growth, 96 h; P. falciparum luciferase reporter growth, 96 h; Potency, µM (doses to about 28.7 µM), for the others: at the highest dose activity change, negative = inhibition, hits mostly inhibitors; 320,000 tested, 6.9% active; AID 504834; active = well fitted inhibition curve with a large enough effect; inconclusive = small, poorly fitted or top-dose-only effect, or another doubt; inactive = no such curve, though single readings can be large or run the other way; also: potency is read from the fitted curve at half-maximal effect; % is scaled to controls: 0 for no effect and ±100 for the full control effect
#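 Readout is luminescence from an integrated firefly luciferase in P. falciparum. Red cells, 2% hematocrit and 0.05% parasitemia final, were cultured with compound through two parasite generations (96 hours) at 37 C, 5% CO2.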
# An asterisk follows results filed as active; ? = inconclusive; · = no result shown; [ ] = remark or other dose. Unless noted, calls follow the shape of the full dose curve.
SMILES,SARS PLpro yeast,Pf growth 48h,Cycloheximide cs,NS1 function inh,Shiga inhibitor,Pf growth 96h
Cc1cc(C)c(NC(=O)C2=COCCO2)c(C)c1,-1%,46%,·,·,·,90%
Cc1cc(C)cc(N(CC(=O)N2CCCCCC2)S(C)(=O)=O)c1,5%,13%,-2,?,-2,6%
Cc1c(NC(=O)CSc2nc(N)cc(N)n2)c(=O)n(-c2ccccc2)n1C,10%,-20%,·,·,·,-17%
CCCCn1c(SCC(=O)Nc2cc(C)on2)nc2ccsc2c1=O,-1%,-3%,13,11%,-4,4%
COc1cc(/C=N/NC(=S)NC(C)C)ccc1OCC(=O)Nc1c(C)cc(C)cc1C,8%,12µM*,2,?,18,13µM*
Cc1cccc(NC(=O)C2CCN(S(=O)(=O)c3c(C)nn(C)c3C)CC2)n1,6%,9%,-1,-2%,-13,?
CC(C)c1nc(SCC(=O)NC2CCCC2)c2c(=O)n(C)c(=O)n(C)c2n1,?,-5%,6,9%,-30,-1%
O=C(Nc1cccc(-c2cccc(Cl)c2)c1)C1CCN(Cc2ccc(CO)o2)CC1,-1%,-17%,-2,10%,-14,?
NCc1ccccc1,·,31%,-3,·,19,40%
NNC(=O)C(=O)NCCCN1CCOCC1,2%,-5%,-2,·,10,9%
COc1ccc(C2C(C(=O)Nc3cccc(OC)c3)c3ccccc3C(=O)N2C)cc1 (configuration not stated),3%,?,2,·,-5,1%
CN(CCN1CCc2ccccc2C1)Cc1nc(Cc2ccccc2F)no1,0%,?,2,1%,-7,10µM*
O=C(Nc1cccc(C(=O)N2CCCc3ccccc32)c1)c1ccccc1,-6%,?,7,-31%,·,4.7µM*
O=C(CN1CCCC1)Nc1ccc(NC(=O)Nc2ccccc2Cl)cc1,3%,0%,25*,-10%,50,?
CNC(=O)c1sc(-c2ccc(Cl)cc2)nc1C,·,114%,53*,-20%,112*,159%
C/C(Cc1nnn(-c2cc(C)on2)n1)=N\O,1%,64%,-1,4%,10,69%
Cc1cc2ncn(-c3ncccc3[N+](=O)[O-])c2cc1C,-27%,0%,10,?,-1,4%
C=C(C)[C@@H]1CCC2(C(=O)O)CC[C@]3(C)[C@H](CC[C@@H]4[C@@]5(C)CCC(=O)C(C)(C)[C@@H]5CC[C@]43C)[C@@H]12 (some centres not stated),-3%,?,-3,8%,-6,?
CN(C)c1ccc(C=Nc2ccccc2C(N)=O)cc1,-7%,12%,26*,-108%,39,30%
CC(=O)c1ccc(N2CCN(C(=O)CCS(=O)(=O)c3ccc4c(c3)CCN4C(C)=O)CC2)cc1,4%,13µM*,3,-7%,14,?
O=C(c1ccc2c(c1)OCO2)N1CCc2ccccc21,1%,7%,29,-5%,59*,?
CCCn1c(=O)c2sccc2n2c(CCCC(=O)NCc3cccnc3)nnc12,1%,20%,4,0%,-2,18%
COc1cc(C(Nc2ccc(S(=O)(=O)NCC3CCCO3)cc2)C(=O)NC(C)(C)C)cc(OC)c1OC (configuration not stated),-3%,2.1µM*,-4,-8%,-3,?
COc1ccccc1NC(=O)COC(=O)c1ccc(S(=O)(=O)N2CCCCCC2)cc1,2%,·,·,·,·,·
CC(C)(CNC(=O)c1cc([N+](=O)[O-])ccc1N1CCC(Cc2ccccc2)CC1)N1CCOCC1,-1%,9.3µM*,·,·,·,?
Brc1ccc(-c2nc(-c3ccccc3)no2)o1,-3%,200%,59*,1%,104*,·
CCCCn1c(C2CCCCC2)nc2cc3[nH]c(=O)c(C(C)C)nc3cc21,-1%,-8%,3,-56%,12,9.3µM*
